Assay results: PubChem BioAssay AID1117362 (Southern Research Institute, 2015)
Among all 3,600 compounds or so, about 100 (2.8%) were called active.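 How the source made its calls: active means inhibition above 30% at one or more concentrations, seen consistently on every test date; inconclusive means results that disagree between repeat test dates; inactive means the rest.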 Only a sample is shown.

Test: GST-antibody interaction or FRET quenching – biochemical, TR-FRET, artefact control for Vif-APOBEC3G degradation inhibitor project, dose response (AID 1117362);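 further: biotinylated GST protein used in place of GST-Vif 1-94 and biotin-A3G peptide; detects fluorescence quenchers or blockers of GST binding to anti-GST antibody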
Conditions: TR-FRET counter screen, biotin-GST/anti-GST signal; series mostly up to 100 µM
For `Cc1oc(-c2ccc(Cl)cc2)cc1-c1nn2c(-c3ccoc3C)nnc2s1`, the IC50 was “inactive”.
In the case of `Cc1cc(C(=O)CSc2nc3ccccc3c(=O)[nH]2)c(C)n1C`, the IC50 was “inactive”.
With `O=C(O)CCCCC1CCSS1` (stereo not given) the IC50 was “inactive”.
For `O=P(O)(CN1CCCCCC1)CN1CCCCCC1`, the IC50 was “inactive”.
With `COC(=O)Cn1c(CCC(=O)O)ccc1-c1ccccc1` the IC50 was “inactive”.
With `CCOC(=O)/C=C1\SCC(=O)N1CC(=O)NC(C)c1ccc(F)cc1` (stereo not given) the IC50 was “inactive”.
For `C=C(C)C(=O)Nc1cccc(C2=NOC3(C2)C[C@@H](C(N)=O)N(C(=O)CC(c2ccccc2)c2ccccc2)C3)c1` (stereo not given in full), the IC50 was “inactive”.
For `S=c1[nH]nc(COc2ccc3c(c2)OCO3)n1-c1ccccc1`, the IC50 was “inactive”.
For `O=C(OC1CCCCC1)c1ccc2c(c1)C1C=CCC1C(C(=O)O)N2` (stereo not given), the IC50 was “inactive”.
With `C=CCN=c1scc(-c2ccco2)n1/N=C/c1ccc(O)c(O)c1O` the IC50 was “inactive”.
In the case of `COc1cc(C(=O)NCC(c2ccco2)N2CCCC2)ccc1OCc1c(C)noc1C` (stereo not given), the IC50 was “inactive”.
With `O=[N+]([O-])c1c(NCCCO)cc(SCc2ccco2)c2nonc12` the IC50 was “inactive”.
In the case of `O=C(O)/C(=C/c1ccco1)NC(=O)c1ccccc1`, the IC50 was “inactive”.
For `CCOC(=O)c1cc(NC(=O)N2CCCc3ccccc32)c(C)nc1C`, the IC50 was “inactive”.
For `CN1CCc2nc3ccc(Cl)cc3c(-c3ccccc3Cl)c2C1`, the IC50 was “inactive”.
With `Cc1ccc(/C=C/C(=O)Nc2cccc(S(=O)(=O)N3CCOCC3)c2)o1` the IC50 was “inactive”.
With `O=C1CC(Nc2ccc(N3CCOCC3)cc2)C(=O)N1c1ccccc1F` (stereo not given) the IC50 was “inactive”.
With `Cc1cc(C(=O)CCl)c(C)n1-c1c(C)n(C)n(-c2ccccc2)c1=O` the IC50 was “inactive”.
For `Oc1ccc2ccccc2c1C1Nc2cccc3cccc(c23)N1`, the IC50 was “inactive”.
In the case of `CN(C)C(=O)c1nc2ccc(Cl)cn2c1CN1CCCC(OCc2ccccc2)C1` (stereo not given), the IC50 was “inactive”.
With `CC1=C(C#N)C(=O)N(C)C(C)(C)C1` the IC50 was “inactive”.
For `Cc1ccc(CCC(=O)Nc2ccc(S(N)(=O)=O)cc2)o1`, the IC50 was “inactive”.
For `Cc1cc(C(=O)O)ccc1-n1c(C)ccc1C`, the IC50 was “inactive”.
With `CCc1c(C)sc(NC(=O)c2cc(-c3ccco3)on2)c1C#N` the IC50 was “inactive”.
With `N#CC1=C(N)OC2=C(CCC/C2=C/c2ccoc2)C1c1ccoc1` (stereo not given) the IC50 was “inactive”.
With `CSc1nc(NCCOCCO)c2sc3nc(-c4ccco4)c4c(c3c2n1)CCC4` the IC50 was “inactive”.
For `CCC(c1nnnn1Cc1ccco1)N(Cc1ccccc1OC)Cc1cc2cc(C)ccc2[nH]c1=O` (stereo not given), the IC50 was “inactive”.
In the case of `COc1cccc(C2C(C#N)=C(N)OC3=C2C(=O)CC(c2ccco2)C3)c1OCc1ccc(F)cc1` (stereo not given), the IC50 was “inactive”.
In the case of `CN1CCC(N(C)C(=O)COc2ccccc2-c2ccccc2)CC1`, the IC50 was “inactive”.
For `CNC(=O)c1ccccc1NC(=O)c1ccc(C)c(S(=O)(=O)N2CCCCC2)c1`, the IC50 was “inactive”.
